Laboratory results taken from PubChem BioAssay AID2315 (National Center for Advancing Translational Sciences (NCATS), 2010).
About 27,000 (9.3%) of roughly 290,000 compounds were called active. What follows is part of a selection rich in actives, with near analogues and random picks from the rest. A number with no mark means an inactive call. Cut-off read from the data, not from the text of the source: active = inhibition mostly above about 28% (no sharp cut-off); inactive = mostly below about 43%.

Assay: A qHTS for Small Molecule Inhibitors of Shiga Toxin; note: 0% is about no effect
Conditions: Vero cells, Shiga toxin protein synthesis inhibition reporter; at 38.7 µM, stronger effect = higher value

| SMILES | inhibition |
| --- | --- |
| COc1ccccc1Nc1ncnc2c1oc1ccccc12 | 53.4% (active) |
| CC1CCN(C(=O)c2ccc3c(c2)NC(=O)CN3)CC1 | -6.93% |
| COc1ccc(Br)cc1C1C2C=CCC(C)C2C(=O)N1Cc1ccccc1 (configuration not stated) | 2.19% |
| CC(CC(=O)Nc1ccc(F)cc1F)S(=O)(=O)c1ccc2c(c1)NC(=O)CO2 (configuration not stated) | -3.11% |
| CCOc1cc(C)ccc1OCc1nnc(SCC(=O)Nc2cccc(C(=O)O)c2)n1-c1ccccc1 | 9.89% |
| COc1ccc(CNC(=O)c2ccc(Br)s2)cc1OC | 31.8% |
| O=C(Nc1cccc(F)c1)[C@@H]1CCCN1 | 3.23% |
| COc1cccc(CC(=O)Nc2ccc(-c3csc(C)n3)cc2)c1 | 28.8% (active) |
| Cc1ccc(Nc2nc(-c3sc(NC(=O)c4ccccc4)nc3C)cs2)cc1 | 16.8% |
| CNC(=S)N1N=C(c2ccccc2)CC1c1ccc(Br)cc1 (configuration not stated) | 34.3% (active) |
| CCOC(=O)c1ccc(NC(=O)CCn2c(=O)oc3ccccc32)cc1 | -8.48% |
| CC(=O)NC(CC(=O)Nc1cccc(S(=O)(=O)N2CCCC2)c1)c1ccccc1 (configuration not stated) | -34.1% |
| COc1ccc(-c2onc(C)c2-c2ccc3c(c2)OCCO3)c(O)c1 | -15% |
| CC(C)[C@H](NC(=O)N1CCn2c1nc1ccccc12)C(=O)NCc1ccc2c(c1)OCO2 | 10.7% |
| Cc1cc(-c2csc(N)n2)c(C)n1-c1ccccc1 | 34.4% |
| COc1ccc(NC(=O)NCc2ccc3c(c2)OCO3)c(OC)c1 | -9.62% |
| CCOc1ccc(CN2CCN(CCCc3ccccc3)C(CCO)C2)cc1 (configuration not stated) | 1.09% |
| COc1ccc(Cc2nc3ccc(C(=O)NCC4CCOCC4)cc3o2)cc1OC | 37.2% |
| Cc1cccc(N(C(=O)Cn2nnc(-c3ccc(C)o3)n2)C(C(=O)NC2CCCC2)c2ccncc2)c1 (configuration not stated) | -3.72% |
| COc1ccc(-c2csc(Cc3nc(O)cs3)n2)cc1 | 94.8% (active) |
| O=[N+]([O-])c1cccc(C2=NCCS2)c1 | 8.55% |

| SMILES | inhibition |
| --- | --- |
| CCSc1nnc(SCC(=O)NNC(=O)c2ccccc2F)s1 | -24.4% |
| c1ccc2sc(NN=C3CCCC3)nc2c1 | 72.4% (active) |
| CS(=O)(=O)n1nc(-c2ccccc2)nc1NCc1ccco1 | 7.12% |
| Cc1cnc(NC(=O)CSc2c(Cl)cccc2Cl)s1 | 24.3% |
| CCCNC(=O)NCc1ccc(N2CCCC2=O)cc1 | -8.65% |
| CC1(C)C2CC=C(/C=N/NC(=O)c3ccc(Cl)cc3)C1C2 (configuration not stated) | 30.5% |
| Cc1ccc2c(c1)N(CC(=O)N1CCC(C)CC1)C(=O)c1cccnc1O2 | 9.85% |
| CC(NC(=O)CNC(=O)Cc1cccc2ccccc12)c1ccc(S(N)(=O)=O)cc1 (configuration not stated) | -8.32% |
| CC(Cc1cccs1)NCc1ccc(Cl)cc1 (configuration not stated) | -11.1% |
| Cc1ccc(S(=O)(=O)c2ccc(Oc3ccccc3)cc2)cc1 | -11.7% |
| C=CCn1c(SCC(=O)NC)nnc1C12CC3CC(CC(C3)C1)C2 | 13.7% |
| CSCc1cc(N2CCOCC2)nc(SCc2ccc(Cl)cc2Cl)n1 | 30.9% (active) |
| Cc1ccc(-n2nc(C)c(/C=N/NC(=O)c3cccs3)c2Cl)cc1 | 41% (active) |
| CC(C)C(C(=O)NCc1ccco1)N(CC1CCCO1)C(=O)CNS(=O)(=O)c1ccc(F)cc1 (configuration not stated) | -0.539% |
| CC1CCCN(CC(=O)Nc2cc(Cl)ccc2Oc2ccccc2)C1 (configuration not stated) | 0.789% |
| CCN(c1ccccc1)S(=O)(=O)c1ccc(NC(=O)C(C)(C)C)cc1 | 3.09% |
| O=C(Nc1nnc(C2=COCCO2)o1)c1ccc([N+](=O)[O-])s1 | -3.51% |
| O=c1ccc2cc(S(=O)(=O)Nc3ccccc3F)ccc2o1 | -8.1% |
| COc1cc(OC)cc(C(=O)N[C@H](C(=O)Nc2nc3ccccc3[nH]2)C(C)C)c1 | -3.89% |
| CCc1ccccc1NC(=O)NCCN1CCCCC1 | -9.72% |
| COc1ccc(Nc2nc(NCc3ccco3)nc(N/N=C/c3ccccc3Cl)n2)cc1 | 7.02% |

| SMILES | inhibition |
| --- | --- |
| Cc1cccc(NC(=S)NCCN(C2CCCCC2)C2CCCC2)c1 | 19.2% |
| CC(C)c1ccc(NC(=S)NC2CC3C=CC2C3)cc1 (configuration not stated) | 81.8% (active) |
| CC(C)CCn1cnc2c1c(=O)n(CC(=O)NC(N)=O)c(=O)n2Cc1ccccc1 | 6.66% |
| CCCCn1c(=O)c(C(C)=O)c(O)c2ccccc21 | -12.1% |
| CC(=O)NS(=O)(=O)c1ccc(N/C(N)=N/c2nc(C)cc(C)n2)cc1 | 4.41% |
| CN(C)c1ccnc2sc(C(=O)c3ccccc3)c(N)c12 | 25.4% (active) |
| Cc1c(OC(C)C(=O)NCC2CCC(C(=O)O)CC2)ccc2c1oc(=O)c1ccccc12 (configuration not stated) | -3.63% |
| NS(=O)(=O)c1ccccc1NC(=O)c1c(O)c2ccccc2[nH]c1=O | 86% (active) |
| O=C(COc1ccc(Cl)cc1Cl)NCCCNC(=O)c1cnccn1 | -3.62% |
| CCOc1ccccc1NC(=O)COc1ccc(S(=O)(=O)N2CCCC2)cc1 | 14.6% |
| CCOCCCN(C)C1CCN(C(=O)c2oc3ccccc3c2NC(=O)COc2cccc(C)c2)CC1 | -8.02% |
| Cc1ccnc(N2C(=O)c3ccccc3C2Nc2ccc3c(c2)OCCO3)c1 (configuration not stated) | 162% (active) |
| O=C(NCc1cccnc1)c1ccccc1NC(=O)c1c(F)cccc1F | -17.6% |
| O=C(NCCCN1CCOCC1)c1cc(-c2ccccc2F)no1 | 54.8% (active) |
| CC(=O)NCC(=O)N1CCC(n2nccc2NC(=O)CCCc2ccccc2)CC1 | 30.2% |
| CCOC(=O)Cn1c(=O)sc2cccc(Cl)c21 | -13.7% |
| Cc1ccc(-c2c3c(=O)n(C)c(=O)n(C)c3cn2-c2ccccc2O)cc1 | 38.5% |
| COc1ccc(C(=O)CN(C(=O)c2ccc(Cl)cc2)N2C(=O)c3ccccc3C2=O)cc1 | -9% |
| Cc1ccc(C)c(NC(=O)CCC(=O)NNC(=O)c2cccs2)c1 | -2.76% |
| Cc1cc(NC(=O)CSc2nc3c(cc2C#N)CCCCC3)no1 | 78.8% (active) |
